# In PubChem BioAssay (Tox21):
# Where “and” joins values, the source holds several entries; their conditions need not be identical. Equal values may be shown once. Unmarked numbers belong to inactive results. Records with an inconclusive call do not appear. Entries that show only a call come without a potency. Calls of active or inactive are those of the source. Unless noted, the call rests on the fitted dose curve; in most records, active means well fitted curve in the direction sought with a large enough effect in the repeat runs; inconclusive means weak or mixed curves; inactive means no such curve, though single readings can be large; an effect the other way counts as inactive or inconclusive.
# Tests used:
# [1] = qHTS assay for small molecules that induce genotoxicity in human embryonic kidney cells expressing luciferase-tagged ATAD5 (AID 651632); further: nearly all actives have a fitted effect of over 15% in size
# Procedure, shortened: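 Quantitative HTS in HEK293T expressing luciferase-tagged ATAD5, whose levels rise upon DNA damage. Exposure ran 16 hr at 37C and 5% CO2, with luminescence read 30 min after Amplite addition at room temperature.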
# [2] = qHTS assay for small molecule agonists of the p53 signaling pathway - cell viability (AID 651633; calls by dose curve;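 further: p53RE-bla HCT reporter cells with a stable beta-lactamase p53 reporter; series mostly up to about 83 µM; nearly all actives have a fitted effect of over 30% in size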)
# Procedure, shortened: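 p53RE-bla cells were treated with compound for 16 hours at 37 C. Cytotoxicity was then measured as CellTiter-Glo luminescence after 30 min at room temperature.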
# [3] = qHTS assay for small molecules that induce genotoxicity in human embryonic kidney cells expressing luciferase-tagged ATAD5 - cell viability (AID 651634; calls by dose curve; further: nearly all actives have a fitted effect of over 25% in size; further: potency means the concentration at half of the fitted maximal effect)
# Procedure, shortened: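 After 15.5 hr incubation with compound at 37C, 5% CO2, HEK293T ATAD5-luciferase cells received CellTiter-Fluor reagent; fluorescence intensity was quantified following 30 min at 37C.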
# [4] = qHTS assay to test for compound auto fluorescence at 590 nm (red) in HepG2 cells (AID 720674)
# Procedure, shortened: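 Fluorescence at 590 nm emission following 540 nm excitation was recorded from HepG2 wells one hour after compound transfer, with DMSO-only wells as vehicle and Rose Bengal sodium equivalency as the scale.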
# [5] = qHTS assay to test for compound auto fluorescence at 535 nm (green) in HepG2 cells (AID 720675)
# [6] = qHTS assay to test for compound auto fluorescence at 460 nm (blue) in HEK293 cells (AID 720678)
# Procedure, shortened: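 HEK293, 2,000 cells/well, 10% dialyzed FBS; attach 4-5 hr 37C; pin compound or DMSO; o/n 37C/5% CO2; fluorescence 405/460 nm; triamterene-equivalent units.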
# [7] = qHTS assay to test for compound auto fluorescence at 590 nm (red) in HEK293 cells (AID 720679)
# Procedure, shortened: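 Intensity at 540nm excitation and 590nm emission is reported as Rose Bengal sodium-equivalent autofluorescence. Measurements followed overnight exposure (37C, 5% CO2) of HEK293 cells, 2,000 per well, to 23 nL compound.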
# [8] = qHTS assay to test for compound auto fluorescence at 535 nm (green) in HEK293 cells (AID 720680)
# [9] = qHTS assay to test for compound auto fluorescence at 460 nm (blue) in HEK293 cell free culture (AID 720681)
# Procedure, shortened: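 Compounds were added to cell-free DMEM with 10% FBS and fluorescence read directly. The blue channel used 405 nm excitation and 460 nm emission, with triamterene as the reference fluorophore.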
# [10] = qHTS assay to test for compound auto fluorescence at 535 nm (green) in HEK293 cell free culture (AID 720682)
# Procedure, shortened: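 Green-channel intensity (Ex/Em 485/535 nm) was recorded from compound-treated wells containing only DMEM with 10% FBS. Fluorescein provided the equivalency standard.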
# [11] = qHTS assay to test for compound auto fluorescence at 590 nm (red) in HEK293 cell free culture (AID 720683)
# Procedure, shortened: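 Cell-free wells of DMEM with 10% FBS received compound, and intrinsic fluorescence was read at excitation/emission 540/590 nm. Values expressed as equivalence to Rose Bengal sodium.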
# [12] = qHTS assay to test for compound auto fluorescence at 590 nm (red) in HepG2 cell free culture (AID 720684)
# Procedure, shortened: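 Rose Bengal sodium served as the reference for red signal. Test compounds were dispensed into serum-containing MEM (10% FBS) without cells, and plates were read at 540/590 nm.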
# [13] = qHTS assay to test for compound auto fluorescence at 460 nm (blue) in HepG2 cell free culture (AID 720685)
# Procedure, shortened: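 Cell-free plates of MEM plus 10% FBS received 23 nL compound or DMSO vehicle; blue-channel (405/460 nm) intensity scored against triamterene as reference fluorophore.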
# [14] = qHTS assay to test for compound auto fluorescence at 535 nm (green) in HepG2 cell free culture (AID 720686)
# [15] = qHTS assay to test for compound auto fluorescence at 460 nm (blue) in HepG2 cells (AID 720687)
# Procedure, shortened: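 HepG2 cells in MEM with 10% FBS, attached overnight at 37 C, were exposed to compound or DMSO for 1 hr at 37 C, 5% CO2. Blue fluorescence was read at 405/460 nm, with triamterene as reference fluorophore.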
# [16] = biological target: Glucocorticoid receptor (Homo sapiens) (UniProt P04150); assay: qHTS assay to identify small molecule agonists of the glucocorticoid receptor (GR) signaling pathway (AID 720691; active means well fitted activation curve with a large enough effect in the signal ratio in the repeat runs, not every such curve was filed as active; the % refers to the signal ratio)
# Glucocorticoid receptor (Homo sapiens), sequence (P04150 whole entry, looked up): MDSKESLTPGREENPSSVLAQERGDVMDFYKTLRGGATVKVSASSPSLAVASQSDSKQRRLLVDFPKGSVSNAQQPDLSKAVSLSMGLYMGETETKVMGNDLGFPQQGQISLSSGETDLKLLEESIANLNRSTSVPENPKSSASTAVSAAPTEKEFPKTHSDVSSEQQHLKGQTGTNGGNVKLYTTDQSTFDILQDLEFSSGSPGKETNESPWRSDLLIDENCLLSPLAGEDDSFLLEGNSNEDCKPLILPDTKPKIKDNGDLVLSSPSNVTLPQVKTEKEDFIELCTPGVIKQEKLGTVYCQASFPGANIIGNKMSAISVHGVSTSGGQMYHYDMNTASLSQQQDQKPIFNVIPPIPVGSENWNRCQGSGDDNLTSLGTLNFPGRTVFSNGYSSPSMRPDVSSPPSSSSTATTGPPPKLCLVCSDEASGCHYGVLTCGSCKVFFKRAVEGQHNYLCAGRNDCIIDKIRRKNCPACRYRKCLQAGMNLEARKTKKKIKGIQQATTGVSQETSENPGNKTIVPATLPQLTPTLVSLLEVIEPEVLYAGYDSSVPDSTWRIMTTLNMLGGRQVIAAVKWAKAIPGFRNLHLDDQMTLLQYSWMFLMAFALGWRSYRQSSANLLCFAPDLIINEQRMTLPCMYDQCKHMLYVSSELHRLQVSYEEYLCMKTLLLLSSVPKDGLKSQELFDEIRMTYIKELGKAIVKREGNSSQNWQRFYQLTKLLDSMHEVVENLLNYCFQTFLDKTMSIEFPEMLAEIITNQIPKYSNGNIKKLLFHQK
# Procedure, shortened: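 Cells: GR-bla HeLa, endogenous GR with stably integrated GRE-beta-lactamase reporter. Treatment 18 h, 37 C, compounds delivered in DMSO. Detection via LiveBLAzer B/G FRET substrate, 2 h RT, fluorescence intensity.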
# [17] = biological target: Glucocorticoid receptor (Homo sapiens) (UniProt P04150); assay: qHTS assay to identify small molecule antagonists of the glucocorticoid receptor (GR) signaling pathway (AID 720692; active means well fitted inhibition curve with a large enough effect in the signal ratio in the repeat runs, not every such curve was filed as active; the % refers to the signal ratio; further: potency means the concentration at half of the fitted maximal effect)
# Procedure, shortened: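 Quantitative HTS in antagonist format: HeLa cells expressing endogenous GR and a stably integrated GRE-bla reporter, stimulated with 5 nM dexamethasone (final) alongside test compounds for 18 h.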
# [18] = qHTS assay for small molecule disruptors of the mitochondrial membrane potential - cell viability (AID 720634; calls by dose curve; further: nearly all actives have a fitted effect of over 20% in size; further: potency means the concentration at half of the fitted maximal effect)
# Procedure, shortened: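 ATP-based luminescent viability readout (CellTiter-Glo, 30 min, room temperature) in HepG2 cells multiplexed with the m-MPI membrane potential dye; compound exposure lasted 1 hr at 37 C.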
# [19] = qHTS assay for small molecule disruptors of the mitochondrial membrane potential (AID 720635); further: potency means the concentration at half of the fitted maximal effect
# Procedure, shortened: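 HepG2 cells exposed to compound 1 hr at 37C, then Mito-MPS dye 30 min. Ratio read of aggregate (540/590 nm) versus monomer (490/535 nm) fluorescence.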
Structure (SMILES),Potency [1],Potency [2],Potency [3],outcome [4],outcome [5],outcome [6],outcome [7],outcome [8],outcome [9],outcome [10],outcome [11],outcome [12],outcome [13],outcome [14],outcome [15],Potency [16],Potency [17],Potency [18],Potency [19]
O=P(OCC(Br)CBr)(OCC(Br)CBr)OCC(Br)CBr (stereo unspecified),inactive,inactive,inactive,inactive,inactive,inactive,inactive,inactive,inactive,inactive,inactive,inactive,inactive,inactive,inactive,inactive,55.7 µM (active),–,–
CCCCCBr,inactive,inactive,inactive,inactive,inactive,inactive,inactive,inactive,inactive,inactive,inactive,inactive,–,inactive,inactive,inactive,inactive,inactive,–
CCCN(CCOc1c(Cl)cc(Cl)cc1Cl)C(=O)n1ccnc1,inactive,inactive,inactive,inactive,inactive,inactive,inactive,inactive,inactive,inactive,inactive,inactive,–,inactive,inactive,inactive,–,–,–
O=[N+]([O-])c1cc(Cl)c(Cl)cc1Cl,inactive,inactive,inactive,inactive,inactive,inactive,inactive,inactive,inactive,inactive,inactive,inactive,inactive,inactive,inactive,inactive,inactive,inactive,–
NP(N)(=O)NC(=O)c1ccc(F)cc1,inactive,inactive,inactive,inactive,inactive,inactive,inactive,inactive,inactive,inactive,inactive,inactive,inactive,inactive,inactive,inactive,inactive,inactive,–
Cc1ncc(C[n+]2csc(CCO)c2C)c(N)n1,–,inactive,inactive,inactive,inactive,inactive,inactive,inactive,inactive,inactive,inactive,inactive,inactive,inactive,inactive,–,–,inactive,–
[Cl-].[Cl-].[Hg+2],–,–,5.31 µM (active) and 30.5 µM (active) and 61.1 µM (active),inactive,inactive,inactive,inactive,inactive,inactive,inactive,inactive,inactive,–,inactive,inactive,–,–,–,–
O=C(Cc1ccccc1)c1ccccc1,inactive,inactive,inactive,inactive,inactive,inactive,inactive,inactive,inactive,inactive,inactive,inactive,inactive,inactive,inactive,inactive,inactive,inactive,–
C[Si](Cn1cncn1)(c1ccc(F)cc1)c1ccc(F)cc1,inactive,–,inactive,inactive,inactive,inactive,inactive,inactive,inactive,inactive,inactive,inactive,–,inactive,inactive,–,–,31.6 µM (active),56.3 µM (active) and 27.3 µM (active)
CC(Oc1cc(Cl)c(Cl)cc1Cl)C(=O)O (stereo unspecified),inactive,inactive,inactive,inactive,inactive,inactive,inactive,inactive,inactive,inactive,inactive,inactive,–,inactive,inactive,inactive,inactive,inactive,–
CN1C[C@H](C(=O)N[C@]2(C)O[C@@]3(O)[C@@H]4CCCN4C(=O)[C@H](Cc4ccccc4)N3C2=O)C=C2c3cccc4[nH]cc(c34)C[C@H]21,inactive,inactive,–,inactive,inactive,inactive,inactive,inactive,inactive,inactive,inactive,inactive,inactive,inactive,inactive,inactive,–,inactive,4.22 µM (active) and 9.73 µM (active) and 18 µM (active)
NNCCO,inactive,inactive,inactive,inactive,inactive,inactive,inactive,inactive,inactive,inactive,inactive,inactive,inactive,inactive,inactive,–,–,–,–
ClCc1ccccc1Cl,inactive,inactive,inactive,inactive,inactive,inactive,inactive,inactive,inactive,inactive,inactive,inactive,inactive,inactive,inactive,inactive,inactive,inactive,–
C=C(C)C(=O)OCCCCOC(=O)C(=C)C,inactive,inactive,inactive,inactive,inactive,inactive,inactive,inactive,inactive,inactive,inactive,inactive,inactive,inactive,inactive,inactive,inactive,inactive,–
CC(C)(C)N(NC(=O)c1ccc(Cl)cc1)C(=O)c1ccccc1,inactive,inactive,–,inactive,inactive,inactive,inactive,inactive,inactive,inactive,inactive,inactive,–,inactive,inactive,inactive,inactive,–,60.8 µM (active)
